Our source for the outcome values is PubChem BioAssay.

The structures appear in SMILES notation. Measured potencies and affinities stand elsewhere. Activity calls are given as the source filed them. The limit is not given here; nearly all actives have IC50 up to about 0.91 µM.

Sequence of Calcium-dependent protein kinase 4 (Plasmodium falciparum (isolate 3D7)) (Q8IBS5 whole entry, looked up): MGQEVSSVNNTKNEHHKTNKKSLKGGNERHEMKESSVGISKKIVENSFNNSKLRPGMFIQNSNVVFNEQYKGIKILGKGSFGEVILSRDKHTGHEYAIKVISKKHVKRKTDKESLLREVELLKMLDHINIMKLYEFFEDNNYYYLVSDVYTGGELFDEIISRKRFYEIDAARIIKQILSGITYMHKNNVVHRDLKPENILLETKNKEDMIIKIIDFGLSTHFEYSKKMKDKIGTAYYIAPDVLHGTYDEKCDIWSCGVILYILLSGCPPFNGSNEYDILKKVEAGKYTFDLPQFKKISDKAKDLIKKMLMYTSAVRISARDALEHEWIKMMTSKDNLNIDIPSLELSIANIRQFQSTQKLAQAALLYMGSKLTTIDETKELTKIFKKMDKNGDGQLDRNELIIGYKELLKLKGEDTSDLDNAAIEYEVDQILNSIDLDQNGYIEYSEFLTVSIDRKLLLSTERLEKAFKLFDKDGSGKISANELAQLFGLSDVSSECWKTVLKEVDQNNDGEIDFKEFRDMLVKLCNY

The assay addresses Calcium-dependent protein kinase 4 (Plasmodium falciparum (isolate 3D7)) (UniProt Q8IBS5). As to the kind of experiment: PfCDPK4 kinase inhibitors, biochemical, TCAMS library (AID 1159588). As to conditions: recombinant PfCDPK4, Kinase-Glo ATP depletion luminescence.
On to `COc1ccc(N2CCN(CCCCNC(=O)c3ccc(NC(=O)c4ccc(Cl)cc4)cc3)CC2)c(OC)c1`, for which the result was inactive.
Consider `Clc1ccc2c(NCCCCCCCCNc3ccnc4cc(Cl)ccc34)ccnc2c1`, for which the outcome was inactive.
Then `CN1CCN(CCCN(Cc2cccc(-c3cccc(CNCCc4ccccc4)c3)c2)C(=O)Nc2ccccc2)CC1`, with “inactive”.
Then `Cc1nc(-c2cccc(Nc3nccc(NCC(O)c4ccccc4C(F)(F)F)n3)c2)cs1` (stereo not given), with “inactive”; and `COc1ccc(NC(=O)CSc2nc(-c3ccccc3Cl)ns2)cc1`, with “inactive”; and `Cc1cnc(NCCc2ccc(F)cc2)nc1N[C@@H](CC(C)C)C(=O)Nc1ccccc1`, with “inactive”.
`COc1cc(CNC[C@@H](O)[C@H](Cc2ccccc2)NC(=O)c2cc(C3CCCC3)cc(N3CCCC3=O)c2)cc(OC)c1`: the result was inactive.
On to `Cc1cccc2[nH]c(-c3ccc(-c4cccc(CNCc5ccccc5)c4)cc3)nc12`, for which the outcome was inactive.
As to `CN1N=C2c3ccccc3CCC2C1c1ccc(C#N)cc1` (stereo not given), the outcome was inactive.
For `Cc1c(C(=O)N2CCc3cc4nccc(N5CCN6CCC[C@H]6C5)c4cc32)cnn1-c1ccc(C#N)cc1`, the outcome was inactive.
Then `CCOc1cc(C)ccc1C1CCN(CCCCNC(=O)c2coc(-c3ccc(Cl)cc3)c2)CC1`, with “inactive”.
Then `Cc1cc(N[C@@H](Cc2ccccc2)C(=O)NCc2cccs2)nc(NCCOc2ccccc2)n1`, with “inactive”; and `COc1cc(COc2c(C)nc(N)nc2N)cc(OC)c1OC`, with “inactive”.
Then `O=C(Nc1cccc(CN2CCCN(CC3CC3)CC2)c1)c1ccc(-c2ccccc2)cc1`, with “inactive”; and `C=CCc1cc(Br)ccc1OCCCOc1c(N)nc(N)nc1N`, with “inactive”.
